# Results from PubChem BioAssay AID1508600 (Functional Genomics Laboratory (NCATS/FGL), 2020).
# In all, about 53,000 sequences went through this assay and about 3,700 (7%) were called active. Only a selection was taken, and actives are over-represented in it overall. Values without a mark were called inactive.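 Rule for the calls: active = gene knockdowns whose robust z-score for IL-1 alpha signal is at least 2 or at most -2, so actives lie on both sides; inactive = the rest.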
# Experiment: Components of the Cytosolic LPS Sensing Pathway: Gene Identification via Genome-wide siRNA Screen;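 note: robust z of the log signal after scaling to non-targeting control siRNA wells of the plate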
# Details: RAW264.7 macrophages, IL-1a HTRF, actives lie on both sides, screened at 100 nM (by protocol), cells primed 5 h with Pam3CSK4 first
# Summary of the method: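 RAW264.7 mouse macrophages reverse-transfected with single siRNAs (100 nM final) for 48h, primed with Pam3CSK4 for 5 hours, then transfected with LipidA for 24 hour. Supernatant IL-1a read by HTRF; values normalized to negative-control median, log-transformed robust z-scores.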
row,Sequence,z-score
1,GGGAUGGAGGAGGAGCUUATT against Bad,0.86
2,GGACUGAAGAAGUGUGUGGTT against Scgb3a2,1.66
3,GCAUCCUUAGUGAUUUCUATT against Slc48a1,0.601
4,GGUGUCAUGAUGGAGCUGATT against Crygc,0.862
5,GGAAAAAUGGGAGUUUGAATT against Ccdc83,-0.291
6,CCUCGGUCAGAUUCCUGAUTT against Phpt1,0.101
7,GGAGGAGAUGAUGAAUUUUTT against Etf1,0.965
8,GCUGAUGACCACUGAGUUUTT against Tsr2,1.34
9,GCAGUAAGUCAGUGCCUCATT against Atxn1,1.51
10,GCUGACAAAACUGCUAAACTT against Ctnnb1,0.948
11,GCCGUUUGGUUUCGAACUUTT against Mboat2,1.17
12,GGCAGCCUGAACAUCAAUGTT against S100a13,1.47
13,GGUCAAAGAACAAAAAGAATT against Muc13,-0.176
14,CCCUAACCUCAUUUCAUGUTT against Vmn1r63,-1.01
15,CGAAUUGAAUUCUACGAACTT against Pmm2,0.252
16,GGACAGGAUCAGAGAAAGATT against Zbtb7c,-2.15 (active)
17,GGUGAUCCAGCUUUCUUGGTT against Tiaf2,-0.351
18,GCUCGGCUUUAGAGACCUATT against Cox19,0.379
19,GUGUGCUUGAUGGAGACCATT against Riiad1,2.25 (active)
20,GGUCUAUUUGACCUCUUAATT against Bcl2l13,2.22 (active)
21,GGUUUGAGAAUUUGAAGGUTT against Map2k3os,0.273
22,GCCUGUUCUCAAGACUGACTT against Sema4a,2.06 (active)

row,Sequence,z-score
1,GCGGCUAAUUCGUUCUUUCTT against Atp8a1,0.708
2,GCUCUUGAUGUUUAGAGUUTT against Usp17lf,0.345
3,CCUUUGAUCAAUUCUGAGUTT against Glb1,-0.554
4,GCUGCUCUGCUAUAAGUAUTT against Kptn,-0.269
5,GGAUCAACCUAGAAGCUUGTT against Strada,-0.192
6,GCUGCUGGAGUGCAACUAATT against Tradd,0.391
7,GGUGGAGUUUAAACUUACATT against Atp4b,5.64 (active)
8,CCCAACAAAUACCACUACATT against Usp20,-1.39
9,CCUGCAAAUGAUACCACCGTT against Olfr734,-0.402
10,GGAUUUUCAAUUCAUACCCTT against Psmb1,-0.189
11,GCAGGAGGAUUAGUAAAUUTT against Ier2,0.966
12,CCUGAAAGAUAACAAGUGGTT against Rnls,0.0112
13,GAAUUACACACAGGCCUGATT against Olfr1048,0.306
14,GGAAGAAUAAAGUGCUUUGTT against Chga,2.27 (active)
15,AGUCAAGACCCAUAGAAAATT against Ociad2,-1.87
16,GGUCAACGUGUAUGUAUUUTT against Lrat,-1.27
17,GGAAGAUGACAGUGCUGUATT against Utp25,-0.868
18,GGUAGAGCUAAGUAAAGAGTT against Pwp1,-0.977
19,GUUCCUGUUCCACUACUGCTT against Sts,-2.32 (active)
20,GGUAUGGAAGACAAAACCUTT against Nlrp1a,0.61
21,GGGAAGUCCAAAUAACGGATT against Zfp184,0.136
22,GGUACUACAAGAGAAAAGATT against Hdhd2,-0.958

row,Sequence,z-score
1,GGUCUCUGUCUCCAAGAAATT against Fam53c,-1.69
2,GCAGUGGUAGAACAUCCAATT against Bhmt2,0.585
3,GCGGAUGCAAAUCGAUGAATT against Cep135,-0.507
4,GGCCGUCACUACUCUGAAATT against Mgst2,-2.29 (active)
5,GGAGAAAAAAUUCUUAUCCTT against Prmt2,-0.31
6,CCACAUACAUUUCACAGGGTT against Kdf1,-0.806
7,GGUUCAGUAUAUCAUCUCUTT against Zfp335,2.69 (active)
8,CCGGAUGGGAAUCGCUAAATT against Slc22a13b,2.17 (active)
9,GGAACUGGCCAAUUACUACTT against Rdm1,-1.29
10,GGCACUCAAUGGUGAGCAATT against Sipa1,2.03 (active)
11,CCGGAAAACAAAAUUGCUATT against Obp1a,0.492
12,GCUGCUAUGACCUAUGGCATT against Sptlc2,-0.543
13,GGCGGAGUUUUUAAUACUCTT against Upb1,1.79
14,GGACUGUAUGUGGAAUGGCTT against Bmyc,-0.46
15,GGUCCAAUUUUAUAACAGUTT against Dmtf1,0.359
16,GGACUGUACAGUGGCAUUATT against Cd70,-1.69
17,GGAUGUUCUUGCUCAUGUGTT against Fam149b,0.605
18,GGUCAUGCACACUCGAAAUTT against Mrpl54,0.831
19,GCCCAAGAAUGUGCCUUAUTT against Olfr1278,-0.578
20,GGAACCUCUCAGAUUUUCATT against Zfp599,0.828
21,GCAUUCCAUGGUACAGGGUTT against Adamts4,-0.646
22,GGGCAUCACUUGUAAUUAATT against Bcl10,-2.06 (active)

row,Sequence,z-score
1,GGUUAAGACCUUAAACAGATT against Prl4a1,0.0572
2,CCCAACAUUAUCUUGGACCTT against Mrgpra8,-0.26
3,GGCUCUAAAUUUUUUGUUCTT against Derl1,0.532
4,GCUAAUAGCCUGCCUAAGGTT against Plekhj1,1.35
5,GCAAAUUUAAGAGAAGUUGTT against Dse,-0.132
6,GGAGAUGAUACAUAAUCUATT against Psmd12,-0.0292
7,GGUCUGUGGACUGAACUUATT against Bcl2l11,-2.6 (active)
8,GGUAGCUGUUUAGGACAAUTT against Arl6ip5,3.79 (active)
9,GGUCCGAAAGGCAGCUAUATT against Fcer1g,-2.17 (active)
10,GGAACCAGAGGACAAAGACTT against Ccdc96,-2.43 (active)
11,GGAGAAAGAGAUUCCUAUUTT against Triap1,-0.818
12,GGUUGUUUGACCAACAGCUTT against Inpp5d,-1.51
13,GCAACUAUGAACAAGAAUCTT against Grm3,-0.0322
14,GGAAGAGUUGGAAAUUUACTT against Gdpd3,-0.166
15,GGCGGCAAGCAACAACAAUTT against Ssbp1,0.155
16,GGAUCAGAACUUAUCUGUGTT against Utp23,0.383
17,GCAUAGGAGAGACCAACAUTT against Zcchc10,-2.42 (active)
18,GGAGAAAAGAGUUUGCCCGTT against Wfdc12,-0.329
19,GCAACUGUUCUACGUCUGATT against Tmprss2,1.63
20,GGACGAAUUUCUUACAGUATT against Mterf4,2.2 (active)
21,GGCCAUCACACACAGAAACTT against Pla2g2f,-0.505
22,GGACUGUGUGUGCAAAGGUTT against Mt3,-0.176

row,Sequence,z-score
1,GGUUGAGUAGUUGAUUUUCTT against Hemgn,0.663
2,GGGAAUGGGUCUUGUAAACTT against Ppat,-1.4
3,UGGUACCACCAUUUUUACCTT against Olfr452,-1.2
4,GGAUUUUGCUGUUUUGGAATT against Dsc1,0.41
5,GGAGUGACUCCUACAAAAUTT against Ms4a4b,-2.01 (active)
6,GGUACUACUGUGGCUAAGCTT against 1700120K04Rik,2.71 (active)
7,GCUGGAGGACUCAUGUUCATT against Dimt1,-0.0153
8,CGAGGAUGAGUUCAGUGAGTT against Pdcl3,-1.19
9,GGAUUCAAACAAUGAGCUCTT against Fam126b,0.9
10,GCGAUCAAAAUUGUGUCACTT against Minar2,-0.776
11,CGUCCUGUCGCUGAUUAAATT against Tcl1,0.323
12,GGAUUAAUCAAACUGAGAGTT against Lrrtm2,-1.24
13,GGGAGUCUGGUGGAUUGAUTT against Rln1,0.0253
14,CCAUGGUACUAAUGUAAAUTT against Eef1e1,0.797
15,GGUCCCUGUGAACAAGCUGTT against Serpinf1,1.12
16,GGUCACUCGGUUCACAAAATT against Bid,-0.731
17,GGUCAUCAGUGAGCUGAAUTT against Rplp2,0.125
18,GCAGACAGCUUCUCACUAUTT against Tmem114,-0.431
19,GGUGGUCUACUUCACCGCATT against Slc6a20a,0.466
20,GGCGGCACGUUCACCUAAATT against Rnps1,1.86
